In PubChem BioAssay (NCATS):
Several values for one entry are separate records, joined by “and”; a condition that tells them apart may be missing. Equal values may be shown once. Records with an inconclusive call do not appear. Activity calls are given as the source filed them. Unless noted, calls follow the shape of the dose curve; as a rule, active = well fitted curve in the direction sought with a large enough effect; inconclusive = small, poorly fitted or top-dose-only effect, or another doubt; inactive = no such curve, though single readings can be large; an effect the other way counts as inactive or inconclusive.

What was measured:
[1] = biological target: Cellular tumor antigen p53 (Homo sapiens) (UniProt P04637); assay: Primary qHTS for small molecule compounds that upregulate eGFP-tagged delta133p53alpha (in N-terminal) cells. (AID 2060322); details: NCI-H358 eGFP-delta133p53alpha fluorescence, 24 h; activation: stronger effect = higher value;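 also: cells pre-induced with doxycycline then dosed without doxycycline; series mostly up to about 56 µM; 0% = DMSO vehicle and 100% = reference activator; nearly all actives have a fitted effect of over 75% in size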
How it was run: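 NCI-H358 cells pre-induced 24 h with 10 ng/ml doxycycline for eGFP-delta133p53alpha, plated dox-free and exposed 24 h at 37C to titrated compounds. Fixed, Hoechst-stained; gated GFP peak intensity by laser scanning cytometry, normalized to DMSO (0%) and 57.5 uM 5-azacytidine (100%).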

[2] = biological target: Aldehyde dehydrogenase, mitochondrial (Homo sapiens) (UniProt P05091); assay: qHTS for Inhibitors of the Aldehyde Dehydrogenase Family (ALDH2) Validation screens (AID 2061302; active = well fitted inhibition curve with a large enough effect; title and protocol of this record describe different tests; also: potency is read from the fitted curve at half-maximal effect)
[3] = biological target: Retinaldehyde dehydrogenase 3 (Homo sapiens) (UniProt P47895); assay: qHTS for Inhibitors of the Aldehyde Dehydrogenase Family (ALDH1A3) Validation screen (AID 2061312); also: nearly all actives have a fitted effect of over 45% in size; also: potency is read from the fitted curve at half-maximal effect
[4] = biological target: Aldehyde dehydrogenase, mitochondrial (Homo sapiens) (UniProt P05091); assay: qHTS for Inhibitors of the Aldehyde Dehydrogenase Family (ALDH2) Confirmatory screens (AID 2061303; active = well fitted inhibition curve with a large enough effect; title and protocol of this record describe different tests; also: % is scaled to controls: 0 for no effect and ±100 for the full control effect; nearly all actives have a fitted effect of over 45% in size)
[5] = qHTS for Inhibitors of the Aldehyde Dehydrogenase Family (ALDH1A2, ALDH1A3, ALDH2, ALDH3A1) (AID 2061307); also: % is scaled to controls: 0 for no effect and ±100 for the full control effect; nearly all actives have a fitted effect of over 50% in size
[6] = biological target: Aldehyde dehydrogenase, mitochondrial (Homo sapiens) (UniProt P05091); assay: qHTS for Inhibitors of the Aldehyde Dehydrogenase Family (ALDH2) Primary screen (AID 2061308);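 also: plate controls were vehicle for no effect and reference inhibitor for full effect; nearly all actives have a fitted effect of over 55% in size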
[7] = biological target: Retinaldehyde dehydrogenase 3 (Homo sapiens) (UniProt P47895); assay: qHTS for Inhibitors of the Aldehyde Dehydrogenase Family (ALDH1A3) Confirmatory screens (AID 2061311); also: % is scaled to controls: 0 for no effect and ±100 for the full control effect; nearly all actives have a fitted effect of over 60% in size
[8] = biological target: Retinal dehydrogenase 2 (Homo sapiens) (UniProt O94788); assay: qHTS for Inhibitors of the Aldehyde Dehydrogenase Family (ALDH1A2) Confirmation screens (AID 2061314); also: nearly all actives have a fitted effect of over 65% in size
[9] = biological target: Retinaldehyde dehydrogenase 3 (Homo sapiens) (UniProt P47895); assay: qHTS for Inhibitors of the Aldehyde Dehydrogenase Family (ALDH1A3) Primary screen (AID 2061315);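 also: plate controls were DMSO vehicle for no effect and reference inhibitor for full effect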
[10] = biological target: Aldehyde dehydrogenase 1A1 (Homo sapiens) (UniProt P00352); assay: qHTS for Inhibitors of the Aldehyde Dehydrogenase Family (ALDH1A1) Confirmatory screens (AID 2061316); also: % is scaled to controls: 0 for no effect and ±100 for the full control effect; nearly all actives have a fitted effect of over 65% in size
[11] = BET inhibitor-based combinations targeting novel dependencies in MECOM-rearranged (r) AML: OCI-AML3 cell line (AID 2202232); details: Potency: OCI-AML3 viability; also: nearly all actives have a fitted effect of over 35% in size; also: potency is read from the fitted curve at half-maximal effect
How it was run: (§1)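 Readout: CellTiter-Glo luminescence. Exposure: 48 h, 11 concentrations, 500 cells/well. Metric: AUC and within-line Z-AUC after DMSO/empty-well normalization.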

[12] = BET inhibitor-based combinations targeting novel dependencies in MECOM-rearranged (r) AML: MV-4-11 cell line (AID 2202233); also: nearly all actives have a fitted effect of over 45% in size; also: potency is read from the fitted curve at half-maximal effect
How it was run: (§2)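 Seeding density was 500 cells/well, and drug exposure lasted 48 hr under standard culture conditions. Read-out used CellTiter-Glo reagent with a 15 min room-temperature incubation before luminescence measurement; AUC and Z-AUC summarize the normalized responses.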

[13] = BET inhibitor-based combinations targeting novel dependencies in MECOM-rearranged (r) AML: UCSD-AML1 cell line (AID 2202235); also: nearly all actives have a fitted effect of over 40% in size; also: potency is read from the fitted curve at half-maximal effect
How it was run: as §2

[14] = BET inhibitor-based combinations targeting novel dependencies in MECOM-rearranged (r) AML: SET-2 cell line (AID 2202231); details: SET-2 AML cells viability, CellTiter-Glo luminescence, 48 h; viability: stronger effect = lower value, concentration not given here; also: nearly all actives have a fitted effect of over 35% in size; also: potency is read from the fitted curve at half-maximal effect;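 as to viability: plate controls were DMSO treated cells for no effect and wells without cells for full effect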
How it was run: as §1

[15] = BET inhibitor-based combinations targeting novel dependencies in MECOM-rearranged (r) AML: HNT-34 cell line (AID 2202234); also: nearly all actives have a fitted effect of over 35% in size; also: potency is read from the fitted curve at half-maximal effect
How it was run: as §2

[16] = BET inhibitor-based combinations targeting novel dependencies in MECOM-rearranged (r) AML: AML-191 cell line (AID 2202236; also: nearly all actives have a fitted effect of over 35% in size; also: potency is read from the fitted curve at half-maximal effect)
How it was run: as §1

[17] = BET inhibitor-based combinations targeting novel dependencies in MECOM-rearranged (r) AML: AML-194 cell line (AID 2202237;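 also: plate controls were vehicle wells for no effect and wells without cells for full effect; nearly all actives have a fitted effect of over 40% in size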)
How it was run: as §1

Chain of Cellular tumor antigen p53 (Homo sapiens) (P04637 whole entry, looked up): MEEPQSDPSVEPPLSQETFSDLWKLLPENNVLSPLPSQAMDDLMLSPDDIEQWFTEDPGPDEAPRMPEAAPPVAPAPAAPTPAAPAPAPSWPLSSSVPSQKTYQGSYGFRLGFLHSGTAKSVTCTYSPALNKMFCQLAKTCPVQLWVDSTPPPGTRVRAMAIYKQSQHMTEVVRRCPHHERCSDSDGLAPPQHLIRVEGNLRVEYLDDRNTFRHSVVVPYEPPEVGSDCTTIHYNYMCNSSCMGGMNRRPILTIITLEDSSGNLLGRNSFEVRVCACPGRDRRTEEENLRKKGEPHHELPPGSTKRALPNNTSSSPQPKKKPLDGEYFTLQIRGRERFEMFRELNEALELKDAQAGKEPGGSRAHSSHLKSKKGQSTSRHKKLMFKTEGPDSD

c1ccc2c(N3CCNCC3)cccc2c1
inactive: activation [1] -14.7% | Potency [2]

O=C(O)[C@@H]1CCN1
inactive: activation [1] -48.2% | Potency [2] | Potency [3]

Cc1nccc2c1[nH]c1ccccc12
inactive: activation [1] -18.9% | Potency [2] | Potency [3]

C[N+]1(C)C2CCC1CC(OC(=O)C(CO)c1ccccc1)C2 (stereo not drawn)
inactive: activation [1] -2.46% and -16.7% | Potency [2] | Potency [3]

NCCc1ccc(O)cc1
inactive: activation [1] 0.565% and 11.2% | Potency [2] | Potency [3]

CCCN(CCC)[C@@H]1CCc2ccc3[nH]c(C#N)cc3c2C1
inactive: activation [1] 19.1% | Potency [4] | Potency [5] | Potency [6] | Potency [7] | Potency [8] | Potency [9]

O=S(=O)(c1ccccc1F)N1CCOc2c(N3CCNCC3)cccc21
inactive: activation [1] 9.07% | Potency [4] | Potency [5] | Potency [6] | Potency [7] | Potency [8] | Potency [9] | Potency [10]

NCCc1c[nH]c2ccc(C(N)=O)cc12
inactive: activation [1] -19.7% | Potency [2] | Potency [3]

NC(=O)CN1CCCC1=O
inactive: activation [1] -3.35% and 1.41% | Potency [2] | Potency [3]

CCCN(CCC)[C@@H]1CCc2cccc(O)c2C1
inactive: activation [1] 20% | Potency [2] | Potency [3]

CC(=O)[C@H]1CC[C@H]2[C@@H]3CC[C@H]4C[C@](C)(O)CC[C@]4(C)[C@H]3CC[C@]12C
inactive: activation [1] -8.47% and -37.3% | Potency [2] | Potency [3]

CCCCCN(C)CCC(O)(P(=O)(O)O)P(=O)(O)O
inactive: activation [1] 3.78% and 4.27% | Potency [2] | Potency [3]

CC(=O)c1c(O)c(C)c(O)c(Cc2c(O)c3c(c(C(=O)/C=C/c4ccccc4)c2O)OC(C)(C)C=C3)c1O
active: Potency [2] 8.91 µM | Potency [13] 4.17 µM
inactive: activation [1] -54.1% | Potency [11] | Potency [12]

CC(C)(C)NCC(O)c1ccccc1Cl (stereo not drawn)
inactive: activation [1] 26.8% and -4.18% | Potency [2] | Potency [3]

O=S1(=O)N(CCN2CC=C(c3c[nH]c4cc(F)ccc34)CC2)c2cccc3c2N1CCC3
inactive: activation [1] 24.1% | Potency [2] | Potency [3]

Oc1ccc2c3c1O[C@H]1c4oc5ccccc5c4C[C@@]4(O)C(C2)N(CC2CC2)CCC314 (stereo partly drawn)
inactive: activation [1] -83.6% | Potency [2] | Potency [3]

C[C@H](N)Cc1cccc(C(F)(F)F)c1
inactive: activation [1] -17% | Potency [2] | Potency [3]

CCCN(CCC)C1CCc2cccc(O)c2C1 (stereo not drawn)
inactive: activation [1] 29.8% | Potency [2] | Potency [3]

COC[C@H]1OC(=O)c2coc3c2[C@@]1(C)C1=C(C3=O)C2CCC(=O)[C@@]2(C)C[C@H]1OC(C)=O (stereo partly drawn)
active: Potency [3] 7.08 µM | Potency [14] 18.6 µM | Potency [11] 7.42 µM | Potency [12] 5.25 µM | Potency [15] 5.9 µM | Potency [13] 5.9 µM | Potency [16] 6.61 µM
inactive: activation [1] -11.7% | Potency [2]

Clc1cnc(Oc2ccc(Oc3ncc(Cl)cc3Cl)cc2)c(Cl)c1
inactive: activation [1] -22.6% | Potency [2] | Potency [3]

NC(CP(=O)(O)O)C(=O)O (stereo not drawn)
inactive: activation [1] -3.82% | Potency [2] | Potency [3]

CCCN1CCO[C@@H]2c3cc(O)ccc3OC[C@H]21
inactive: activation [1] -9.95% | Potency [2] | Potency [11] | Potency [15] | Potency [17]

CNCCc1c[nH]c2ccc(O)cc12
inactive: activation [1] -26.4% | Potency [2] | Potency [3]

COc1cc(C(O)CN)ccc1O (stereo not drawn)
inactive: activation [1] -24.3% | Potency [2] | Potency [3]

CCCC[N+]1(C)C2CC(OC(=O)[C@H](CO)c3ccccc3)CC1C1OC12 (stereo partly drawn)
inactive: activation [1] -8.28% | Potency [2] | Potency [3]

CCCN1CCC[C@H](c2cccc(O)c2)C1
inactive: activation [1] 4.78% | Potency [2] | Potency [3]

C[C@@H]1O[C@@H](O[C@H]2C[C@@H](O)[C@]3(CO)[C@@H]4C(CC[C@]3(O)C2)[C@@]2(O)CC[C@H]([C@@H]3COC(=O)C3)[C@@]2(C)C[C@H]4O)[C@H](O)[C@H](O)[C@H]1O (stereo partly drawn)
inactive: activation [1] -50% | Potency [2] | Potency [3]

CC(=O)NBr
inactive: activation [1] -8.24% | Potency [2] | Potency [3]

O=P1(N(CCCl)CCCl)NCCCO1 (stereo not drawn)
inactive: activation [1] -25.4% and -10.4% and -10.6% | Potency [2] | viability [14] 114% | Potency [11] | Potency [12] | Potency [13] | Potency [16] | Potency [17]

CC(=O)[C@H]1CCC2C3CC[C@H]4C[C@H](O)CC[C@]4(C)C3CC[C@@]21C (stereo partly drawn)
inactive: activation [1] -16.4% | Potency [2] | Potency [3]
